This is a sample that favours compounds with a hit; in the whole collection about 1.4% have one here.
LDHA block: blocks human lactate dehydrogenase A; purified LDHA, NADH/diaphorase-resazurin fluorescence; stronger effect = lower value; activity change, % (values are at about 110 or 230 µM); 480,000 compounds, 0.15% hits; in the data active = activity change below about -30%; inconclusive = mostly about -25% to -30%;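 also: plate controls were DMSO wells for no effect and wells without enzyme for full effect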
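Resorufin fluorescence (ex540/em590), read at 0 and 20 min after diaphorase/resazurin addition, reports the NADH left after a 5 min room-temperature reaction of 2 nM human LDH5 with 0.06 mM NADH and 0.2 mM pyruvate.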
GLS inhibitor: inhibitors of human glutaminase (GLS); O94925; AID 624170; GLS enzymatic activity, qHTS titration; 410,000 compounds, 0.21% hits; Potency, µM (doses to about 45.5 µM), without a hit: at the highest dose activity change, negative = inhibition, most hits filed as inhibitors; also: potency is read from the fitted curve at half-maximal effect; % is scaled to controls: 0 for no effect and ±100 for the full control effect
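hKGA in 45 mM KH2PO4 (pH 8.2), 0.02% Tween-20 with compound, then 1mM L-Glutamine (stock as added) plus glutamate oxidase/HRP/Amplex red coupling mix. Fluorescence read initially and after 30 min at RT; signal change reflects glutamate formation.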
rTrxR1 inhibitor: rat TrxR1 inhibition | Potency, µM (titrated, usually from 114 µM), for inactives: at the top dose activity change, negative = inhibition, actives largely listed as inhibitors | O89049 | 390,000 compounds, 1% hits | recombinant rTrxR1, NADPH fluorescence consumption, selenite substrate; also: potency is read from the fitted curve at half-maximal effect; % is scaled to controls: 0 for no effect and ±100 for the full control effect; nearly all actives have a fitted effect of over 65% in size
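Rat TrxR1 (90 nM in the dispensed reagent) was pre-reduced with 400 uM NADPH for 5 min at room temperature, then incubated with compound for 15 min. After 400 uM selenite was added, NADPH fluorescence (Ex 340/Em 450 nm) was followed for 8 min.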
TrxR1 substrate: substrates of rat thioredoxin reductase 1; O89049; purified TrxR1 substrate turnover, NADPH consumption readout; Potency, µM (series often up to 114 µM), for inactives: top-dose activity change, negative = substrate turnover; AID 588456; 390,000 compounds, 0.01% hits; also: potency is read from the fitted curve at half-maximal effect; % is scaled to controls: 0 for no effect and ±100 for the full control effect; nearly all actives have a fitted effect of over 50% in size
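Rat TrxR1, dispensed at 90 nM, was prereduced with 400 uM NADPH (final) for 5 min at ~22 deg C, then incubated with compound 15 min before 400 uM selenite. A first-read NADPH fluorescence drop versus no-compound background flagged substrates.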
IDH1 R132H inh: inhibitors of human mutant IDH1 R132H; O75874; IDH1-R132H enzyme, NADPH consumption, diaphorase/resazurin fluorescence; Potency, µM (titrated, usually from 76.6 µM), for the others: at the highest dose activity change, negative = inhibition, usual class: inhibitors; 390,000 compounds, 0.093% hits; AID 602179; also: potency is read from the fitted curve at half-maximal effect; % is scaled to controls: 0 for no effect and ±100 for the full control effect; nearly all actives have a fitted effect of over 65% in size
Target sequence (O75874 whole entry R132H, stated change not applied): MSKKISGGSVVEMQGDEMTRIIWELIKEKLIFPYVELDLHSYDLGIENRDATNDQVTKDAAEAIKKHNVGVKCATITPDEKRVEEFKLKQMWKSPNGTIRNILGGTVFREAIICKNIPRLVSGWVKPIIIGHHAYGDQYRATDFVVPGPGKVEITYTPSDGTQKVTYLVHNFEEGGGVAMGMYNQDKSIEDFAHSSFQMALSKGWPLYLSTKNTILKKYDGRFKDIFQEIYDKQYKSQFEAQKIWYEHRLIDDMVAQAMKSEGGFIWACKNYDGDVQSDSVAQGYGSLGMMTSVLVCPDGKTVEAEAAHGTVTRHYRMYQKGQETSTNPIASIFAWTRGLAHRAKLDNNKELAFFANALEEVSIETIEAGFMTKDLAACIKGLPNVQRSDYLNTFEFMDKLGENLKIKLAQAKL
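IDH1-R132H (0.5 ug/mL dispensed) in pH 7.5 Tris buffer was preincubated 30 min with compound, then given a substrate mix of 0.016 mM NADPH and 2 mM alpha-KG for 80 min at room temperature; remaining NADPH was read by diaphorase/resazurin fluorescence.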
PKM2 act: increases activity of human pyruvate kinase M2. P14618. purified PKM2, Kinase-Glo ATP luminescence, activation; response scale: 0% is enzyme alone, no compound. Potency, µM (titrated, usually from 57.5 µM), for the others: at the top dose activation, hits mostly activators. 260,000 compounds, 0.34% hits. AID 1631; also: potency is read from the fitted curve at half-maximal effect; % is scaled to controls: 0 for no effect and ±100 for the full control effect; nearly all actives have a fitted effect of over 55% in size
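ATP formation by purified human PK-M2, quantified via coupled luciferase luminescence after 1 h at room temperature with 0.1 mM ADP and 0.5 mM PEP final.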
IDH1 autofl: counter-screen for mutant IDH1 inhibitors: fluorescence interference; shares compounds with IDH1 R132H inh; Resorufin detection reagent fluorescence interference, cell-free; inhibition of signal, % at 51.2 µM; 750 tested, under 10 active; AID 623980;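 also: 0% = wells with normal resorufin and full inhibition = wells lacking resorufin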
IDH1 WT: selectivity of mutant IDH1 inhibitors: human wild-type IDH1. Potency, µM (series often up to 115 µM), without a hit: at the top dose activity change, negative = inhibition, hits mostly inhibitors. 750 compounds, 9% hits. WT IDH1 enzyme, NADPH diaphorase/resazurin fluorescence. shares compounds with IDH1 R132H inh;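 also: potency is read from the fitted curve at half-maximal effect; 0% = full WT IDH1 enzyme control and full inhibition = no enzyme wells; nearly all actives have a fitted effect of over 55% in size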
Target sequence (O75874 whole entry, looked up): as the sequence (O75874 whole entry R132H, stated change not applied) above, with H132R counted along it
IDH1 R132H conf: confirmation of human mutant IDH1 inhibitors. shares compounds with IDH1 R132H inh. Potency, µM (doses to about 76.6 µM), without a hit: at the top dose activity change, negative = inhibition, usual class: inhibitors. 750 compounds, 83% hits. IDH1 R132H enzyme, NADPH diaphorase/resazurin fluorescence; also: potency is read from the fitted curve at half-maximal effect; nearly all actives have a fitted effect of over 50% in size
Numbers without * were called inactive; ? = inconclusive; nt = no result given; ! = a repeat was not active; [ ] = remark or other dose. Unless noted, calls follow the shape of the dose curve; as a rule, active = well fitted curve in the direction sought with a large enough effect; inconclusive = small, poorly fitted or top-dose-only effect, or another doubt; inactive = no such curve, though single readings can be large; an effect the other way counts as inactive or inconclusive.

SMILES	LDHA block	GLS inhibitor	rTrxR1 inhibitor	TrxR1 substrate	IDH1 R132H inh	PKM2 act	IDH1 autofl	IDH1 WT	IDH1 R132H conf
COC(=O)[C@@]12CCCCN1[C@H](c1ccc(-c3ccc(F)cc3)c(OC)c1)[C@@H]1C(=O)N(C)C(=O)[C@@H]12	3.8	6.4%	-0.9%	-0.4%	39.8µM*	nt	-3.4	3.0%	6.31µM*
COc1cc(C2c3c(-c4cc(C)ccc4O)n[nH]c3C(=O)N2CCCO)ccc1OCCC(C)C (stereo not given)	6.6	2.4%	3.8%	-8.7%	39.8µM*	nt	-0.7	-11.3%	25.1µM*
O=C(NC1CCCC1)C(c1ccco1)N(C(=O)c1ccco1)c1ccccc1 (stereo not given)	-2.2	2.8%	-4.8%[57.1 µM]	-5.1%	?	nt	-0.7	2.8%	39.8µM*
COc1cc(C(=S)N2CCN(C(c3ccccc3)c3ccccc3)CC2)cc(OC)c1O	0.0	-9.5%	-4.3%	-7.2%	?	1.2%	-7.1	5.9%	22.4µM*
CC1CCCC(NC(=O)c2ccc(NC(=O)CC#N)cc2)C1C (stereo not given)	8.6	nt	nt	nt	nt	nt	nt	nt	nt
Cc1c(C#N)c(N)nc2c3c(sc12)NC(=O)CC3c1ccc(Cl)cc1 (stereo not given)	-2.0	0.0%	6.5%	-2.1%	29.3µM*	0.1%	3.1	8.9%	15.8µM*
O=C1NC[C@H](Cc2ccccc2)N(C[C@H]2CCCN2C[C@H](Cc2ccc(O)cc2)N2C[C@H](Cc3ccc(O)cc3)N(CC3CCCCCC3)C(=O)C2=O)C1=O	-9.4	26.8%	12.7%	2.9%	?	nt	2.6	4.8%	15.8µM*
O=C(C=P(c1ccccc1)(c1ccccc1)c1ccccc1)c1ccccc1-c1ccccc1C(=O)C=P(c1ccccc1)(c1ccccc1)c1ccccc1	1.3	-1.9%	?	-6.6%	23.3µM*	nt	2.3	?	3.16µM*
CC(C1CC1)N(Cc1ccccc1)S(=O)(=O)c1ccccc1Cl (stereo not given)	-9.0	nt	nt	nt	nt	nt	nt	nt	nt
CCOC(=O)c1c(NC(=O)CN2CCCCC2)sc2c1CCN(C(=O)OCC)C2	8.7	8.8%	-14.1%	4.0%	11.7µM*	2.3%	-1.5	4.6%	6.31µM*
Cc1ccc(NC2(c3nnnn3-c3c(C)cccc3C)CCCCC2)cc1	0.6	-6.0%	39.4%	6.1%	58.5µM*	-8.0%	-7.6	0.2%	-12.4%
CC(c1ccccc1)n1c(-c2cccs2)nc2c(c(=O)c3ccccc3n2C)c1=O (stereo not given)	-3.7	-16.1%	11.6%[57.1 µM]	4.4%[57.1 µM]	31.6µM*	0.7%	2.5	20.1%	7.94µM*
CC(C)=CC(=O)Nc1sc(C)c(C)c1C#N	1.9	nt	nt	nt	nt	nt	nt	nt	nt
Cc1cc(C)cc(N(CC(=O)Nc2ccc(C(F)(F)F)cc2)S(=O)(=O)c2c(C)[nH]c(=O)[nH]c2=O)c1	-0.2	12.2%	-13.1%	-13.8%	10.4µM*!	nt	7.9	44.7µM*	31.6µM*
Nc1c(S(=O)(=O)O)cc(NC(=O)c2ccccc2)c2c1C(=O)c1ccccc1C2=O	-1.9	?	7.2%	-2.3%	?	nt	-14.0	28.2µM*	14.1µM*
CCOC(=O)c1c(NC(=O)/C=C/C(=O)O)sc(C)c1-c1ccc(C)c(C)c1	-7.1	0.9%	-16.5%	-13.7%	23.3µM*	3.2%	-3.5	?	44.7µM*
COc1cc(-c2nc3c(c(C)nn3-c3ccccc3)c3cc(OC)c(OC)cc23)ccc1O	1.2	-1.1%	7.1%[57.1 µM]	48.4%	?	8.6%	1.5	0.1%	10µM*
O=C1c2[nH]nc(-c3ccc(F)cc3)c2C(c2ccccc2F)N1c1ccccc1 (stereo not given)	0.6	-8.6%	-5.2%	-4.5%	?	nt	0.9	1.5%	?
Cn1c(N)c(C(=O)COC(=O)c2cc(-c3ccco3)nc3ccccc23)c(=O)n(Cc2ccccc2)c1=O	nt	nt	nt	nt	nt	16.6%	nt	nt	nt
CCC[C@@H]1C[C@@]1(CCC)[C@@H](NP(=O)(c1ccccc1)c1ccccc1)c1ccc(C(=O)OC)cc1	-0.3	6.5%	25.5%[57.1 µM]	9.0%[57.1 µM]	?	-1.6%	-3.1	-4.2%	22.4µM*
COc1ccc(Cl)cc1NC(=O)[C@H]1C[C@@H]2CCCN2[C@]12C(=O)Nc1c(Cl)cc(C)cc12	3.4	nt	nt	nt	nt	nt	nt	nt	nt
N#CNC(=O)c1ccc(-n2cccc2/C=C2\NC(=O)N(CC(=O)Nc3ccc(Cl)cc3)C2=O)cc1	-5.1	nt	nt	nt	nt	nt	nt	nt	nt
Cc1[nH]c2ccc(Cl)cc2c1C(=O)CCl	2.2	nt	nt	nt	nt	nt	nt	nt	nt
O=C1CN(c2nc(-c3cccs3)nc3sc4c(c23)CCCC4)CCN1	-1.2	0.0%	-5.8%[57.1 µM]	21.2%[57.1 µM]	52.1µM*	4.5%	-14.3	?	28.2µM*
COc1cc(/C=C2\SC(c3ccccc3)=NC2=O)cc(Cl)c1O	12.4	8.91µM*	-39.2%	-4.8%[57.1 µM]	58.5µM*	0.9%	-4.4	7.5%	44.7µM*
SMILES	LDHA block	GLS inhibitor	rTrxR1 inhibitor	TrxR1 substrate	IDH1 R132H inh	PKM2 act	IDH1 autofl	IDH1 WT	IDH1 R132H conf
O=C(c1ccncc1)N1N=C(c2ccc(Cl)cc2)CC1c1ccccc1O (stereo not given)	-5.7	?	1.8%	-3.0%	52.1µM*	?	2.2	-2.1%	35.5µM*
CCOC(=O)c1ccc(N2C(=O)c3n[nH]c(-c4ccco4)c3C2c2ccc(O)c(OC)c2)cc1 (stereo not given)	5.2	8.0%	?	-1.7%	?	nt	3.4	-6.6%	20µM*
COc1ccc(C(=O)N(CC#N)C2CC2)cc1OC	-6.3	nt	nt	nt	nt	nt	nt	nt	nt
CNCCN(C)C1CCCCC1	0.3	nt	nt	nt	nt	nt	nt	nt	nt
COc1cc(C2C3CN(C)CC=C3C(C#N)=C(N)C2(C#N)C#N)ccc1OC(C)C (stereo not given)	6.0	26.9%	?	-0.3%	?	-0.1%	0.7	14.9%	-7.0%
O=S(=O)(c1ccc(S(=O)(=O)N2CCCC2)cc1)N1CCCCC1	-5.8	-12.0%	4.1%	-0.3%	8.7%	-3.7%	nt	nt	nt
CC(CCc1ccccc1)NC(=O)COC(=O)c1ccc(S(C)(=O)=O)c([N+](=O)[O-])c1 (stereo not given)	-4.1	3.0%	0.794µM*	2.0%[57.1 µM]	?	2.6%	-3.1	1.8%	?

Screening results: PubChem BioAssay, National Center for Advancing Translational Sciences (NCATS)
